Screens as filed in PubChem.
Rab2A wt mod – changes GTP binding to wildtype dog Rab2A, up or down; GTP binding activity, % at 10 µM; 190,000 compounds, 0.19% hits; AID 760; GST-Rab2 wt beads, Bodipy-GTP binding, flow cytometry; P61105;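 active = GTP binding activity at least 20 points away from 100%, either lowered or raised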
Rab7 wt modul – dog Rab7 wildtype GTP binding, inhibitors and activators; GTP binding activity (percent of control), % at 10 µM; AID 758; 190,000 compounds, 0.055% hits; GST-Rab7 beads, fluorescent GTP binding, flow cytometry; actives lie on both sides; untreated = 100%, excess cold GTP = 0%;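 active = fluorescent GTP binding to Rab7 beads changed by at least 20 points from the 100% baseline, either direction, mostly lower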;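 also: median green fluorescence of bound Bodipy-FL-GTP per Rab7 bead population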
Cdc42 wt – modulators (inhibitors or activators) of GTP binding to human Cdc42 wildtype. P60953. GST-Cdc42 beads, Bodipy-GTP binding, flow cytometry; actives lie on both sides. percent activity (GTP binding), % at 10 µM. 190,000 compounds, 0.2% hits;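 active = percent activity GTP binding at least 20 points away from the 100% baseline, either down as inhibitor or up as activator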;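 also: median bead fluorescence of bound Bodipy-FL-GTP at 100 nM; below 100% means less GTP binding so inhibitor and above means activator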
Target sequence (P60953 whole entry, looked up): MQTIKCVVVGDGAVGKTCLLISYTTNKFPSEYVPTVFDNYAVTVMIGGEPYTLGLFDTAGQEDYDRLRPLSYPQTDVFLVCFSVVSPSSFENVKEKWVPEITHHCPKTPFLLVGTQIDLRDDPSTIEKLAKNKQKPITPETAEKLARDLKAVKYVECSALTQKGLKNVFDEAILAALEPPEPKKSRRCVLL
Rac1 mut GTP – alters GTP binding to activated mutant human Rac1; 190,000 compounds, 0.11% hits; percent activity (GTP binding), % at 10 µM; P63000; GST-Rac1 activated beads, fluorescent GTP binding, flow cytometry; actives lie on both sides; 100% means binding = to untreated wells;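 active = GTP binding at least 20 percentage points away from the 100% baseline, in either direction, so actives lie on both sides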
Rac1 wt GTP bind – modulators of human Rac1 wildtype GTP binding; GTP binding activity (% of control), % at 10 µM; GST-Rac1 beads, fluorescent GTP binding, flow cytometry; actives lie on both sides; 0 = cold GTP competed, 100 = untreated; 190,000 compounds, 0.27% hits;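 active = GTP binding activity at least 20 points away from the 100% control level, either lower or higher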
HRas wt GTP – modulators of GTP binding to human HRas wildtype | P01112 | GST-Ras wt beads, Bodipy-FL-GTP binding, flow cytometry; actives lie on both sides | GTP binding activity, % at 10 µM | 190,000 compounds, 0.14% hits | AID 759;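 active = GTP binding activity at least 20% away from the 100% baseline, either lowered as inhibitor or raised as activator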
Each line names hits and unclear results; the compound was inactive in the other large screens; [ ] = dose if it differs, or a comment. Sampled rows, rich in hits. Any-hit rate of the full collection: about 0.38%.

CCn1nc(/C=C/c2ccccc2)nc2c(=O)n(C)c(=O)nc1-2	Cdc42 wt 76
Cc1cccc(-n2c(O)c(C=Nc3ccc(Br)cn3)c(=O)[nH]c2=O)c1	none
Cc1ccc(-n2c(O)c(/C=N/c3ncc(Br)cc3Br)c(=O)[nH]c2=O)cc1	Rac1 wt GTP bind 123[activator]
O=C1NC(=O)C(CCc2ccncc2)(CCc2ccncc2)C(=O)N1Cc1ccccc1	none
O=c1[nH]c(=S)[nH]c(O)c1N=Nc1ccc(S(=O)(=O)N2CCc3ccccc32)cc1	Rac1 wt GTP bind 120[activator]
Cc1c(N=Nc2c(O)[nH]c(=S)[nH]c2=O)c(=O)n(-c2ccccc2)n1C	none
CCOCCCn1c(N)c(C(=O)Nc2sc3c(c2C(=O)OC)CCCC3)c2nc3ccccc3nc21	Rab2A wt mod 72, Cdc42 wt 72, HRas wt GTP 72
c1ccc2c3c(ccc2c1)OCC1CONC31 (centres undefined)	none
